Source: PubChem BioAssay AID1159580 (chemical genetic matrix, 2015)
Where “and” joins values, the source holds several entries; their conditions need not be identical. Identical values can stand only once. Out of some 5,500 compounds screened, about 2,000 (36%) were called active. Roughly 18% stayed inconclusive and do not appear here. Cut-off read from the data, not from the text of the source: active = normalized growth mostly below about 0.91 (no sharp cut-off); inconclusive = no clear call, values can overlap the other calls; inactive = mostly above about 0.92. The list shows a part of the results.

Test: chemical genetic growth profiling, strain panel (AID 1159580);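 note: tested at 20 µM; growth read once vehicle control cultures reached saturation at 30 °C; 1 = growth at the plate median or of vehicle wells; lower values mean less growth of the strain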
Settings: S. cerevisiae deletion strains, growth OD

Measured: normalized growth

CN(C)[C@@H]1C(=O)C(C(N)=O)=C(O)[C@@]2(O)C(=O)C3=C(O)c4c(O)cccc4[C@@](C)(O)[C@H]3[C@H](O)[C@@H]12
inactive: locus YAL013W, strain DEP1, stronger effect = lower value 1.01 | locus YAL021C, strain ccr4, stronger effect = lower value 1.02 | locus YAL026C, strain drs2, stronger effect = lower value 1.01 | locus YAL030W, strain snc1, stronger effect = lower value 1 | locus YBL061C, strain skt5, stronger effect = lower value 1.02 | locus YBR009C, strain hhf1, stronger effect = lower value 1.01 | locus YBR021W, strain FUR4, stronger effect = lower value 0.99 | locus YBR023C, strain chs3, stronger effect = lower value 1.02 | locus YBR171W, strain sec66, stronger effect = lower value 1.02 | locus YBR229C, strain ROT2, stronger effect = lower value 1 | locus YBR231C, strain swc5, stronger effect = lower value 0.991 | locus YBR279W, strain paf1, stronger effect = lower value 1.02 | locus YCL011C, strain gbp2, stronger effect = lower value 1.01 | locus YCL016C, strain dcc1, stronger effect = lower value 1.01 | locus YCL029C, strain bik1, stronger effect = lower value 0.998 | locus YCL061C, strain MRC1, stronger effect = lower value 1.01 | locus YCL069W, strain vba3, stronger effect = lower value 1.02 | locus YCR088W, strain abp1, stronger effect = lower value 1.02 | locus YDL005C, strain med2, stronger effect = lower value 1.02 | locus YDL035C, strain GPR1, stronger effect = lower value 1 | locus YDL040C, strain nat1, stronger effect = lower value 1.03 | locus YDL074C, strain BRE1, stronger effect = lower value 1.01 | locus YDL101C, strain DUN1, stronger effect = lower value 1.01 | locus YDL134C, strain PPH21, stronger effect = lower value 0.995 | locus YDL185W, strain tfp1, stronger effect = lower value 0.988 | locus YDL192W, strain arf1, stronger effect = lower value 0.998 | locus YDR001C, strain nth1, stronger effect = lower value 1.02 | locus YDR069C, strain doa4, stronger effect = lower value 1 | locus YDR101C, strain arx1, stronger effect = lower value 1.01 | locus YDR137W, strain rgp1, stronger effect = lower value 0.975 | locus YDR150W, strain NUM1, stronger effect = lower value 1.01 | locus YDR159W, strain sac3, stronger effect = lower value 1.05 | locus YDR162C, strain NBP2, stronger effect = lower value 0.992 | locus YDR195W, strain ref2 1.01 | locus YDR297W, strain sur2, stronger effect = lower value 1.02 | locus YDR318W, strain mcm21, stronger effect = lower value 0.999 | locus YDR334W, strain swr1, stronger effect = lower value 1.01 | locus YDR335W, strain msn5, stronger effect = lower value 1.02 | locus YDR388W, stronger effect = lower value 1 | locus YDR392W, strain spt3, stronger effect = lower value 1.02 | locus YDR502C, strain sam2, stronger effect = lower value 0.994 | locus YEL003W, strain gim4, stronger effect = lower value 1.01 | locus YEL037C, strain rad23, stronger effect = lower value 1.02 | locus YEL061C, strain CIN8 (second series), stronger effect = lower value 1.01 | locus YEL061C, strain CIN8, stronger effect = lower value 1 | locus YER015W, strain faa2, stronger effect = lower value 1.01 | locus YER016W, strain bim1, stronger effect = lower value 1 | locus YER110C, stronger effect = lower value 1 | locus YER111C, strain swi4, stronger effect = lower value 1.01 | locus YER155C, strain BEM2 (second series), stronger effect = lower value 0.995 | locus YER155C, strain BEM2, stronger effect = lower value 1.01 | locus YER167W, strain BCK2, stronger effect = lower value 1.01 | locus YFR010W, strain ubp6, stronger effect = lower value 1 | locus YGL078C, strain dbp3, stronger effect = lower value 0.984 | locus YGL086W, strain mad1, stronger effect = lower value 0.982 | locus YGL167C, strain pmr1, stronger effect = lower value 1.01 | locus YGL173C, strain kem1, stronger effect = lower value 1 | locus YGL227W, strain vid30, stronger effect = lower value 1.04 | locus YGL240W, strain doc1, stronger effect = lower value 1.01 | locus YGL248W, strain PDE1, stronger effect = lower value 1 | locus YGL253W, strain hxk2, stronger effect = lower value 1.02 | locus YGR078C, strain PAC10, stronger effect = lower value 1 | locus YGR135W, strain pre9, stronger effect = lower value 0.987 | locus YGR252W, strain gcn5, stronger effect = lower value 0.967 | locus YHR013C, strain ard1, stronger effect = lower value 1 | locus YHR027C, strain rpn1, stronger effect = lower value 1.02 | locus YHR030C, strain SLT2, stronger effect = lower value 1 and 0.979 | locus YHR079C, strain IRE1 (second series), stronger effect = lower value 0.992 | locus YHR079C, strain IRE1, stronger effect = lower value 0.98 | locus YHR094C, strain hxt1, stronger effect = lower value 0.999 | locus YHR129C, strain ARP1, stronger effect = lower value 1.01 | locus YHR142W, strain chs7, stronger effect = lower value 1.05 | locus YHR200W, strain rpn10, stronger effect = lower value 1 | locus YIL066C, strain RNR3, stronger effect = lower value 1 | locus YIL073C, strain SPO22, stronger effect = lower value 1.02 | locus YIL125W, strain kgd1, stronger effect = lower value 0.998 | locus YIR030C, strain dcg1, stronger effect = lower value 0.997 | locus YJL092W, strain hpr5, stronger effect = lower value 1.02 | locus YJL095W, strain BCK1 (second series), stronger effect = lower value 1.02 | locus YJL095W, strain BCK1, stronger effect = lower value 0.987 and 0.979 | locus YJL115W, strain asf1, stronger effect = lower value 1.03 | locus YJL129C, strain trk1, stronger effect = lower value 1.05 | locus YJL134W, strain LCB3, stronger effect = lower value 1.01 | locus YJL154C, strain vps35, stronger effect = lower value 1.04 | locus YJL164C, strain tpk1, stronger effect = lower value 0.997 | locus YJL166W, strain qcr8, stronger effect = lower value 1.03 | locus YJL168C, strain set2, stronger effect = lower value 0.998 | locus YJL187C, strain SWE1 (second series), stronger effect = lower value 1.01 | locus YJR043C, strain POL32, stronger effect = lower value 0.992 | locus YJR066W, strain TOR1, stronger effect = lower value 0.928
